Laboratory results reported in the supplement of paper PMC10849652.
The full data set covers some 8,800 targets. This sample favours those with a hit. About 0.5% of all pairs of compound and target were hits.

Experiments:
Assay in all cases: log2 fold change, soluble protein after heating vs DMSO (PISA); higher = thermal stabilisation; K562 lysate, 10 uM; active = over 0.2 and 3.5 SD of the protein, either way, in both replicates (recomputed)
[1] = compound: C1=CC=C(C=C1)[C@H](COC2=CC3=C(C=C2)NC(=O)N3)NC(=O)C4=CC=CN(C4=O)CC5=CC(=C(C=C5)F)F
Summary of the method: (§1)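 To prepare the extract, K562 pellets were dounce-homogenised in PBS pH 7.4 with 1 mM MgCl2, giving crude material at 1 mg/mL protein. This was treated with 10 μM compound for 30 min, then heated in aliquots for 3 min over 48°C-58°C before pooling and addition of NP-40 to 0.5% at 4°C. Centrifugation at 21,000xg for 90 min left soluble protein in the supernatant, which TMTpro 16plex LC-MS/MS quantified with equalised channel sums. Results are log-two fold changes in thermal stability compared with solvent controls, from duplicates.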

[2] = compound: CC1=C(SC2=C1C(=N[C@H](C3=NN=C(N32)C)CC(=O)N)C4=CC=C(C=C4)Cl)C
Summary of the method: as §1

[3] = compound: CC1=C2C(=CC=C1)N=C(N(C2=O)C3=CC=CC=C3C)CN4C=NC5=C(N=CN=C54)N
Summary of the method: as §1

[4] = compound: Cc1sc2c(c1C)C(c1ccc(Cl)cc1)=N[C@@H](CC(=O)OC(C)(C)C)c1nnc(C)n1-2
Summary of the method: as §1

[5] = compound: c1ccc([C@@H]2C[C@H]2NC2CCNCC2)cc1
Summary of the method: as §1

Measured: log2 fold change

EPHX2 (UniProt P34913)
inactive: [1] 0.021 | [2] 0.006 | [3] 0 | [4] 0.119 | [5] -0.012

ERBIN isoform 8 (UniProt Q96RT1)
Sequence of UniProt Q96RT1 (Q96RT1 whole entry, looked up): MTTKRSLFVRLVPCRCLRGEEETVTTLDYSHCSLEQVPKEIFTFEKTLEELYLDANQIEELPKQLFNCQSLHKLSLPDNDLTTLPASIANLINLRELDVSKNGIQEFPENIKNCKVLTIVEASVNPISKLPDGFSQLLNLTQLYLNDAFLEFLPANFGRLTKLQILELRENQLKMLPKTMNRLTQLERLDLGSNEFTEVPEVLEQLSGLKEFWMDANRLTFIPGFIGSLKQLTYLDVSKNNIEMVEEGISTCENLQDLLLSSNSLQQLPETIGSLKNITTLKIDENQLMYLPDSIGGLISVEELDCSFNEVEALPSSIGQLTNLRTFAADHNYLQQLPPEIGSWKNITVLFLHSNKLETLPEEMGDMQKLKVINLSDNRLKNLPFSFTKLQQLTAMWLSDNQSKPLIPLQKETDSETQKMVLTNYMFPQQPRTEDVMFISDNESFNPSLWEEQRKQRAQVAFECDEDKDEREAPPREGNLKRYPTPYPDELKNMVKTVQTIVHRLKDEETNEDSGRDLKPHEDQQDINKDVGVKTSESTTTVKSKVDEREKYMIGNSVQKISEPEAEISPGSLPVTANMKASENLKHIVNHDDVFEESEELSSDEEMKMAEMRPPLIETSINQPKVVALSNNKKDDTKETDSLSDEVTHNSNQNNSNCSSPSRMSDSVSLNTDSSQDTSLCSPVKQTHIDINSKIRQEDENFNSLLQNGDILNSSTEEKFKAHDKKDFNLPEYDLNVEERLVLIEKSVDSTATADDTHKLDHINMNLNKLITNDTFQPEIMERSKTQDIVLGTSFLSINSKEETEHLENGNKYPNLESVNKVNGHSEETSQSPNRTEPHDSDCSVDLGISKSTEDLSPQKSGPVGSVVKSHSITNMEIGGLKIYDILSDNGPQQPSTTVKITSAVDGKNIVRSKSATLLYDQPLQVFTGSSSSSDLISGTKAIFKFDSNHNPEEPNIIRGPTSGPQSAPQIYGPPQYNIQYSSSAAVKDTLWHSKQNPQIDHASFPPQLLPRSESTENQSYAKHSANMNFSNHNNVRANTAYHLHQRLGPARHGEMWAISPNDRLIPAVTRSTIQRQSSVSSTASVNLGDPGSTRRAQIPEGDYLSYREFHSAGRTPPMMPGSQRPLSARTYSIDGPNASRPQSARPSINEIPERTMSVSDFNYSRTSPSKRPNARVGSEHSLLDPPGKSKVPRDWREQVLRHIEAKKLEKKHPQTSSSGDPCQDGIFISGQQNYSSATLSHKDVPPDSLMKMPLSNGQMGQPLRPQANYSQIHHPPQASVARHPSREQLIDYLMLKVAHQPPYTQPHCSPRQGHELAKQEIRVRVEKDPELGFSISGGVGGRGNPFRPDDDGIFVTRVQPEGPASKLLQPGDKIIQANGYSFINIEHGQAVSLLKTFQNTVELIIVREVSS
inactive: [1] -0.012 | [2] 0.02 | [3] -0.04 | [4] 0.037 | [5] -0.048

EP300 (UniProt Q09472)
Sequence of UniProt Q09472 (Q09472 whole entry, looked up): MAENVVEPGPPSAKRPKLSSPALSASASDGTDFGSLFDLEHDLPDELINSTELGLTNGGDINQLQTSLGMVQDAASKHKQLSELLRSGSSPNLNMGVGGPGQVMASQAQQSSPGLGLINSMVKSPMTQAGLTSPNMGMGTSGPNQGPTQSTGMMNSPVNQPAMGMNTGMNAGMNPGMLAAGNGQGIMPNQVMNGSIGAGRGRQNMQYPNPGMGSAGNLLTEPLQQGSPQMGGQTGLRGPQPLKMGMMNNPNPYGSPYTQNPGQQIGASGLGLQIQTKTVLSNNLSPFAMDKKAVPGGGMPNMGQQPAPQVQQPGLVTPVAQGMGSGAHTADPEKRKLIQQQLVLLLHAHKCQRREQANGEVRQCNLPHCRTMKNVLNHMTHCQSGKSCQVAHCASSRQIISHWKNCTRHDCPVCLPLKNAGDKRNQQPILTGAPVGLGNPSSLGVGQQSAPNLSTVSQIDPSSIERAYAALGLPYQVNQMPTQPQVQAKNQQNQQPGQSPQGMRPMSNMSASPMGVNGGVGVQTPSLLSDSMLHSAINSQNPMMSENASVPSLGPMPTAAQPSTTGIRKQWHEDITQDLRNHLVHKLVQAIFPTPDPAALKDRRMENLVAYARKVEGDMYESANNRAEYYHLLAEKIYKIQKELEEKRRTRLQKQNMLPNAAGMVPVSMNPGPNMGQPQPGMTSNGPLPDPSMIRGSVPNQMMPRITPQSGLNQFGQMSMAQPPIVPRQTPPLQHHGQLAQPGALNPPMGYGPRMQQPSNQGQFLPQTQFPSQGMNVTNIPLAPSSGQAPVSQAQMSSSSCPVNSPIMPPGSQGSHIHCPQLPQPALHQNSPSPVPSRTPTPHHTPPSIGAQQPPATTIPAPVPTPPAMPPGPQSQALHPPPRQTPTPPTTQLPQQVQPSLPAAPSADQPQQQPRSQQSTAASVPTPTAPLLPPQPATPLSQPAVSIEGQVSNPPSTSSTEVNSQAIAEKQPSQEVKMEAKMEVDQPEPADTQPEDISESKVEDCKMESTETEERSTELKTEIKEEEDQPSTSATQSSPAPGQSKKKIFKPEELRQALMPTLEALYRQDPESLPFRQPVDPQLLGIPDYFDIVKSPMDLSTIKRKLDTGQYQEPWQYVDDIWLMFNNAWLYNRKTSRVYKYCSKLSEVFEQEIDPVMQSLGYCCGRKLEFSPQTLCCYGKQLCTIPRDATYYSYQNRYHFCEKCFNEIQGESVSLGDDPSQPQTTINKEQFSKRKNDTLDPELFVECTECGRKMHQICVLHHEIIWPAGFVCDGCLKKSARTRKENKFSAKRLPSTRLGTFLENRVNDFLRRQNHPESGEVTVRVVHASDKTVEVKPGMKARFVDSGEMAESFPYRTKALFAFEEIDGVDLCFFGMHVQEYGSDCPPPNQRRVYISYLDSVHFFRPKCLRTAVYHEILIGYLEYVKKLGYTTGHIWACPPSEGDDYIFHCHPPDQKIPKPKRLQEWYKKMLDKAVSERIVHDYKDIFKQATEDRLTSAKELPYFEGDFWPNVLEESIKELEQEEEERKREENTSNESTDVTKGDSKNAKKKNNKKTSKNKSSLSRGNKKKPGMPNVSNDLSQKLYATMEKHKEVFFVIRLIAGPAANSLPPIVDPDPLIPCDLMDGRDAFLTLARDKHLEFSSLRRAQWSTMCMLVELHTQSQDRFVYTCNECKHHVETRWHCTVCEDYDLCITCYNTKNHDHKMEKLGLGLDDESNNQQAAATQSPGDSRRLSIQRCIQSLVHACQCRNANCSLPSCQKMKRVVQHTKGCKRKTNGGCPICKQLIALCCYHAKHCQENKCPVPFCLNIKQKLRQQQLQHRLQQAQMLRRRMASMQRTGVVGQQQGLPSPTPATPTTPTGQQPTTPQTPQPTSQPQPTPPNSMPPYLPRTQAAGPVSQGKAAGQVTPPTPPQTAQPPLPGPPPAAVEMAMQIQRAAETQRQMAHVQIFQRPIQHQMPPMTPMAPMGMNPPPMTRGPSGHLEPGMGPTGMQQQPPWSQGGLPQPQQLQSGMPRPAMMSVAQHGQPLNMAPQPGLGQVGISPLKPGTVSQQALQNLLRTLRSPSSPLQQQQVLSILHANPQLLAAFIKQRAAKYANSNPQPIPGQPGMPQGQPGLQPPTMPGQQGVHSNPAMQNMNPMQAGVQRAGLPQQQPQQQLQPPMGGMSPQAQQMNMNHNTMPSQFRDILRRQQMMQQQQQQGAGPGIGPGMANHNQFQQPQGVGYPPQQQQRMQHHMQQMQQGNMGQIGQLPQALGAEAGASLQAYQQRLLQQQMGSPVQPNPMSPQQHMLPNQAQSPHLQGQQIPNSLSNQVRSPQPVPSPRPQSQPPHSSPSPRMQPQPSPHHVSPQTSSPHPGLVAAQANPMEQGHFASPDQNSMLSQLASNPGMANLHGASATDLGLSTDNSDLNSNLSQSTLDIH
inactive: [1] -0.048 | [2] -0.013 | [3] 0.025 | [4] 0.005 | [5] -0.016

DVL2 (UniProt O14641)
inactive: [1] -0.012 | [2] -0.01 | [3] 0.032 | [4] 0.098 | [5] -0.017

FAU (UniProt E9PR30)
inactive: [1] 0.001 | [2] 0.06 | [3] -0.008 | [4] 0.018 | [5] 0.135

EDARADD (UniProt Q8WWZ3)
inactive: [1] 0.074 | [2] -0.088 | [3] -0.032 | [4] -0.037 | [5] 0.064

FANCI (UniProt Q9NVI1)
Sequence of UniProt Q9NVI1 (Q9NVI1 whole entry, looked up): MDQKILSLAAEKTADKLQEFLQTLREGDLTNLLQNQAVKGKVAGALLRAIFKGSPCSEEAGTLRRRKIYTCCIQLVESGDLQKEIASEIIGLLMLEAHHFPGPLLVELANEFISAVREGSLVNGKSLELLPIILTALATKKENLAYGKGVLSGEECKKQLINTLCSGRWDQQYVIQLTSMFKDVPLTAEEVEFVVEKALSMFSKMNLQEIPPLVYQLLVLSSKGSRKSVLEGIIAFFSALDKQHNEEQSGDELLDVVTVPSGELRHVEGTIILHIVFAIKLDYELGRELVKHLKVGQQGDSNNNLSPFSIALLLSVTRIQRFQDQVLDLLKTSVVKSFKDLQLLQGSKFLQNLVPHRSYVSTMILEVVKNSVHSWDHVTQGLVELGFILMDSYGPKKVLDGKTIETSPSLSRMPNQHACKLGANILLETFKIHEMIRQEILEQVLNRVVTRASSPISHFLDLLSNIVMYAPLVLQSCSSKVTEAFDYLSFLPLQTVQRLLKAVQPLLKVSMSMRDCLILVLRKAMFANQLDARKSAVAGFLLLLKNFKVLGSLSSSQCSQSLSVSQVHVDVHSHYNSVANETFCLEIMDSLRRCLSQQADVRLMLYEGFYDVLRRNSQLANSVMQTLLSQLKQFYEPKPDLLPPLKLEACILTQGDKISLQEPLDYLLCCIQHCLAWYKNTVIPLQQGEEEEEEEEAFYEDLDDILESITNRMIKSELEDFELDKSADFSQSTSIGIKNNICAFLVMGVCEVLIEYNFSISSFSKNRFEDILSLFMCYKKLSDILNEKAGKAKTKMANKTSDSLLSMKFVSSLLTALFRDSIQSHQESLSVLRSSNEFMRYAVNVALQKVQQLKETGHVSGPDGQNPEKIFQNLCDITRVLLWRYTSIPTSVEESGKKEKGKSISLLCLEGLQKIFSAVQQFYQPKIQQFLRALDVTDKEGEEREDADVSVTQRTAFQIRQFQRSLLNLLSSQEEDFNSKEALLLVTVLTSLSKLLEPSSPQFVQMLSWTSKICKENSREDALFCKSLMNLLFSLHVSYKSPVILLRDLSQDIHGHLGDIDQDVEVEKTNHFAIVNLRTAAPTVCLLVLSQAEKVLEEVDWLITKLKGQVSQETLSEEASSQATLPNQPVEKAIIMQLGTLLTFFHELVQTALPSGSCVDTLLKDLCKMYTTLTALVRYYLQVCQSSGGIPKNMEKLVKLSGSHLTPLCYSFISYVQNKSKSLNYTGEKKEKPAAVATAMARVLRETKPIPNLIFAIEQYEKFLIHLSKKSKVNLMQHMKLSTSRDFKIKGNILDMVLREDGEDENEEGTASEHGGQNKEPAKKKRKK
inactive: [1] -0.051 | [2] -0.009 | [3] 0.029 | [4] 0.015 | [5] 0.088

EXOC3 (UniProt O60645)
inactive: [1] -0.026 | [2] -0.019 | [3] 0.053 | [4] -0.017 | [5] 0.08

EGLN1 (UniProt Q9GZT9)
inactive: [1] 0.095 | [2] -0.023 | [3] -0.01 | [4] -0.038 | [5] -0.007
